The list is not random: actives were taken first. Their share in the collection is about 4.6%.
D1 agonist = agonists of human D1 dopamine receptor; P21728; HEK293 T-REx D1 cells, calcium flux, agonist mode; activation, % at 2 µM; hit rate 1% among 360,000; AID 504660
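Tetracycline-induced HEK293 TREx D1 cells, force-coupled to calcium signalling, were dye-loaded with a no-wash calcium kit. Compound was pin-added after a 10 s baseline. Fluorescence was read kinetically at 1 cycle/s for 180 s, with calcium rises flagged as agonism.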
D1 PAM = potentiators of human D1 dopamine receptor | AID 504651 | potentiation, % at 10 µM | hit rate 0.036% among 360,000 | HEK293 TREx D1 cells, calcium flux, dopamine EC20 potentiation; in the data active means potentiation above about 30%
TRHR agonist = activates the human TRH receptor; P34981; TRHR cells, calcium flux fluo-8, FDSS agonist mode; activation, % at 2 µM; hit rate 0.18% among 360,000; AID 493084
Target sequence (P34981 whole entry, looked up): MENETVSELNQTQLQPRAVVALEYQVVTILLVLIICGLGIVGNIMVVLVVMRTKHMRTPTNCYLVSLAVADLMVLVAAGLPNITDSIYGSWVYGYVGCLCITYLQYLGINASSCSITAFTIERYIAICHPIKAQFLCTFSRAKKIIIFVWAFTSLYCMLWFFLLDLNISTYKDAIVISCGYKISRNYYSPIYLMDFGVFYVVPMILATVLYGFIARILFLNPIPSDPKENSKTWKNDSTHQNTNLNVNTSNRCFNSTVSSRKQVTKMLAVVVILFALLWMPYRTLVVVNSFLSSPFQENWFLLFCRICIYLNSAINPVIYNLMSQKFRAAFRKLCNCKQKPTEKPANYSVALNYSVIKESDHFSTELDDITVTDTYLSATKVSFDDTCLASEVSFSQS
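Agonist-mode FDSS calcium read (Ex 480/Em 530, 1 s cycles) in 1536-well TRHR cells with fluo-8 dye, after 10-cycle baseline and 23 nL compound addition; TRH at EC20 (10 nM final) added afterwards for the enhancer phase.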
TRHR enhancer = TRH receptor (human) allosteric enhancement; P34981; TRHR cells, fluo-8 calcium fluorescence, EC20 TRH enhancement; enhancement, % at 2 µM; hit rate 0.66% among 360,000; AID 493056; in the data active means enhancement above about 30%
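TRHR-expressing cells loaded with fluo-8 calcium dye were read kinetically (ex 480/em 530) during compound addition, then stimulated with an EC20 of TRH (10 nM final). Enhancement of the Gq-mediated intracellular calcium response was scored.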
D1 antag = human D1 dopamine receptor antagonism; hit rate 3.2% among 360,000; P21728; AID 504652; activity change, negative = inhibition, % at 10 µM; HEK293 TREx D1 cells, calcium flux, dopamine EC80; stronger effect = lower value; in the data active means activity change below about -30%
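HEK293 T-REx cells expressing inducible, force-coupled D1 receptor; no-wash Ca dye, 30–90 min RT. Cmpd → 180 s read at 1 Hz → EC80 DA → 180 s read.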
Hits are given with their value; i = inactive; ! = a repeat was not active. Unless noted, no stated cut-off is given here; in the data, active means activation above about 30%; inactive means the rest.

SMILES | D1 agonist | D1 PAM | TRHR agonist | TRHR enhancer | D1 antag
CN(C)S(=O)(=O)N(CC(=O)NCCSCc1ccccc1)c1ccccc1 | i | i | i | i | -61.0!
NC(=O)c1oc2ccccc2c1NC(=O)CN1CCCCC1 | i | i | i | i | i
CS(=O)(=O)C1=NSC2=NC(=O)/C(=C\c3cccn3-c3ccc(Cl)cc3)C(=N)N21 | i | i | i | i | -36
CCOC(=O)c1[nH]c(C)c(C(=O)NC2CCCCC2)c1C | i | i | i | i | -89
CCCC[N+](C)(C)CCC(=O)NC(C)(C)CS(=O)(=O)[O-] | i | i | i | i | -33.9
Nc1sc2c([n+]1CCCS(=O)(=O)[O-])CCCC2 | i | i | i | i | -31.1
COc1ccc(OCc2n(CC(=O)OC3CC(C)CCC3C(C)C)c3ccccc3[n+]2C)cc1 (stereo unspecified) | 34 | i | i | i | i
O=C(CC1N=C2c3ccccc3N=C(SCc3ccccc3F)N2C1=O)NCc1ccc2c(c1)OCO2 (stereo unspecified) | i | i | i | i | i
Cc1cccc(Cn2cc(C(=O)c3ccccc3)c(=O)c3cc4c(cc32)OCO4)c1 | i | i | i | i | i
CC(C)(C)NC(=O)C(c1ccccn1)N(C(=O)c1csnn1)C1CCCCC1 (stereo unspecified) | i | i | i | i | i
Cc1ccc(-c2noc(CCC(=O)N(C)c3ccccc3F)n2)cc1 | i | i | i | i | i
O=C(Cc1ccc(F)cc1)N1CCN(c2ccc([N+](=O)[O-])cc2)CC1 | i | i | i | i | -55
O=C(COC(=O)Cc1c(F)cccc1Cl)NCCC1=CCCCC1 | i | i | i | i | i
Cc1ccc(C(C)C)c(OCC(=O)N2CCC(c3nc4ccccc4o3)CC2)c1 | i | i | i | i | i
O=C(Cc1ccccc1)N/N=C/c1ccc(-c2ccc([N+](=O)[O-])cc2)o1 | i | i | i | i | -54
CCN(CC)S(=O)(=O)c1cc(-c2ccc(=O)n(C(C)C(=O)Nc3cccc(C#N)c3)n2)ccc1C (stereo unspecified) | i | i | i | i | i
Cn1nc(C(F)(F)F)c(-c2ccc(Br)cc2)c1NC(=O)Nc1ccc(F)cc1F | i | i | i | i | -34
O=C(Cc1nnc(CNC(=O)c2ccccc2)o1)Nc1cc(C(F)(F)F)ccc1Cl | i | i | i | i | i
COc1ccc(NC(=S)NC2CC3CCC(C2)N3Cc2ccco2)cc1 (stereo unspecified) | i | i | i | i | -64.2
CCOc1ccc(S(=O)(=O)N2Cc3ccccc3CC2C(=O)Nc2ccc(NC(C)=O)cc2)cc1 (stereo unspecified) | i | i | i | i | i
COc1cc(NC(=O)CC2C(=O)N(c3ccc(Cl)cc3)C(=O)N2Cc2cccs2)cc(OC)c1 (stereo unspecified) | i | i | i | i | i
COc1ccccc1N(CC(=O)NCCSCc1ccc(C)cc1)S(=O)(=O)c1ccccc1 | i | i | i | i | -32.3
CCCSCCCNC(=O)c1ccc2c(c1)sc1nc(-c3ccc(OCC)cc3)cn12 | i | i | i | i | i
COc1ccccc1OCCn1ccnc1 | i | i | i | i | i
COc1ccc2nc3oc(C(=O)N(C)c4ccc(Cl)cc4)cc3cc2c1 | i | i | i | i | i
SMILES | D1 agonist | D1 PAM | TRHR agonist | TRHR enhancer | D1 antag
COc1cc(N2CCCC2)c(OC)cc1/C=C(/C#N)c1cccc(F)c1 | 56 | i | i | i | i
CCCCC(=O)Nc1ccc(C(=O)NCCc2ccccc2)cc1 | i | i | i | i | i
CC(=O)c1ccc(N2CCN(C(=O)Nc3cccc(F)c3)CC2)cc1 | i | i | i | i | -35!
CCCCC(=O)Nc1ccc(C(=O)OCc2cc(=O)n3nc(C4CC4)sc3n2)cc1 | i | i | i | i | i
CCOC(=O)c1ccc(N2C(=O)c3n[nH]c(-c4ccco4)c3C2c2cccc(F)c2)cc1 (stereo unspecified) | i | i | i | 34 | i
O=C(Cc1ccc([N+](=O)[O-])cc1)N1CCN(c2ccc([N+](=O)[O-])cc2)CC1 | i | i | i | i | i
COc1cc(Cc2cnc(N)nc2N)cc(OC)c1OC | i | i | i | i | -48!
COc1ccc(NC(=O)c2nc(S(C)(=O)=O)ncc2N(Cc2ccc(C)cc2)Cc2ccco2)cc1Cl | i | i | i | i | i
CCOC(=O)c1c(NC(=O)CSc2nnc(-c3cccnc3)o2)sc(C(C)=O)c1C | i | i | i | i | -35

Screening results deposited in PubChem BioAssay by National Center for Advancing Translational Sciences (NCATS).
